IP6K1 inhibitor: Primary qHTS assay for small molecule inhibitors of Inositol hexaphosphate kinase 1 (IP6K1); Inositol hexakisphosphate kinase 1 (Homo sapiens), Q92551; IP6K1 kinase, ADP-Glo luminescence, 2 h; stronger effect = lower value; activity change, % (series mostly up to about 58 µM); 0.81% of 140,000 active; AID 1645851, 2021; in the data active means activity change below about -25%
Target sequence (Q92551 whole entry, looked up): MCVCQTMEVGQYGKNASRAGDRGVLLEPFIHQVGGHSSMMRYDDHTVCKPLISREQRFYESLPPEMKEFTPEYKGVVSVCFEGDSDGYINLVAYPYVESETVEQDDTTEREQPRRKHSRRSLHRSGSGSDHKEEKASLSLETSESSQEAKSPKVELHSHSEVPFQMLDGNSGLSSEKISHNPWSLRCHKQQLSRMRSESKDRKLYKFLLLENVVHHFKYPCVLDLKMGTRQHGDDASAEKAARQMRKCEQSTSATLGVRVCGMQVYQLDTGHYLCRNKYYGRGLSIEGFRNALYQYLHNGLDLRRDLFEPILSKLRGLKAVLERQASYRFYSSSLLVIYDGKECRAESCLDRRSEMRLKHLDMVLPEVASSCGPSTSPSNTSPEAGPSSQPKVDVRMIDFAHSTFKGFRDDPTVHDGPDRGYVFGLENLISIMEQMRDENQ
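ADP-Glo luminescence measures ADP made by human IP6K1 during a 2 h RT reaction with ATP/IP6 (mix at 1.3 mM/130 uM); top library doses 57.5 and 19.1 uM final.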
Luciferase inh: Firefly luciferase inhibition profiling of diverse chemical library using quantitative high-throughput screening | Luciferin 4-monooxygenase (Photinus pyralis), P08659 | Potency, µM (doses to about 115 µM), hits mostly inhibitors | 2.5% of 76,000 active | purified P. pyralis luciferase, luminescence, biochemical; further: potency means the concentration at half of the fitted maximal effect; nearly all actives have a fitted effect of over 65% in size
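Biochemical qHTS: compound (6-point titration) added to 10uM D-luciferin plus 10uM ATP in Tris acetate pH 7.5 buffer with Mg, Tween-20 and BSA, then purified enzyme at 10nM; light output imaged.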
HEK293 viab: GF-AFC viability counterscreen for inhibitors of alpha-synuclein gene (SNCA) expression; HEK-293-SNCA-luc viability, GF-AFC fluorescence, 24 h; AID 1671193, 2021; Potency, µM (top dose mostly 57.1 µM), without a hit: top-dose activity change, negative = cytotoxicity, hits mostly cytotoxic; 0.12% of 150,000 active;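 further: potency means the concentration at half of the fitted maximal effect; 0% = DMSO-treated cells and -100% = medium-only wells without cells; nearly all actives have a fitted effect of over 30% in size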
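HEK-293-SNCA-luc cells (1500/well) plated 24 h, then exposed 24 h to a dilution series; GF-AFC added 30 min at 37C, fluorescence 405/540 nm; normalised to medium-only and DMSO wells, Hill fit.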
HEK293 tox: Cytotoxic Profiling in HEK 293 Cell Line of Diverse Libraries Using Quantitative High-Throughput Screening | HEK 293 viability, ATP luminescence (CellTiter-Glo), 48-72 h | Potency, µM (series often up to 115 µM), inactives show top-dose activity change, negative = cytotoxicity, hits mostly inhibitors | 6.6% of 94,000 active | AID 1345083, 2018; further: potency means the concentration at half of the fitted maximal effect; nearly all actives have a fitted effect of over 60% in size
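ATP-coupled CellTiter-Glo luminescence served as viability read-out, recorded 10 min after reagent addition at room temperature. HEK 293 cells, 250 cells/well, had been incubated with pintool-transferred compound for 48 or 72 hr at 37 degree Celsius.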
SNCA expr inh: Primary qHTS assay for inhibitors of alpha-synuclein gene (SNCA) expression | HEK-293 SNCA-luciferase knock-in, luminescence, 24 h | Potency, µM (highest dose often 57.2 µM), for inactives: at the top dose activity change, negative = inhibition, hits mostly inhibitors | 0.17% of 140,000 active;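 further: potency means the concentration at half of the fitted maximal effect; plate controls were DMSO cells for no effect and cell-free wells for full effect; nearly all actives have a fitted effect of over 45% in size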
NIH3T3 tox: Cytotoxic Profiling in NIH 3T3 Cell Line of Diverse Libraries Using Quantitative High-Throughput Screening | NIH 3T3 viability, CellTiter-Glo ATP luminescence, 48-72 h | Potency, µM (top dose mostly 96.7 µM), for inactives: at the highest dose activity change, negative = cytotoxicity, most hits filed as inhibitors | 4.3% of 94,000 active | AID 1345082, 2018; further: potency means the concentration at half of the fitted maximal effect; nearly all actives have a fitted effect of over 55% in size
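Cytotoxicity was measured by CellTiter-Glo ATP luminescence after 48 or 72 h compound exposure at 37 °C. Mouse NIH 3T3 fibroblasts were seeded at 400 cells/well and dosed by 23 nL pin transfer.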
Numbers without * were called inactive; i = inactive; ? = inconclusive; . = no result shown; [ ] = remark or other dose. Only some compounds are listed: those with a hit (about 7.3% of all), similar ones and a draw of the others. Unless noted, the call rests on the fitted dose curve; in most records, active means well fitted curve in the direction sought with a large enough effect; inconclusive means small, poorly fitted or top-dose-only effect, or another doubt; inactive means no such curve, though single readings can be large; an effect the other way counts as inactive or inconclusive. Unless noted, on the % scale 0 is the no-effect control and ±100 the full control effect.

SMILES	IP6K1 inhibitor	Luciferase inh	HEK293 viab	HEK293 tox	SNCA expr inh	NIH3T3 tox
CCOC(=O)[C@@H]1[C@H]2c3ccccc3N(C)C(=O)[C@H]2N(C(=O)NC2CCCC2)[C@@H]1c1ccccc1	15.2	.	.	?	.	?
COc1ccccc1-c1cc([C@H]2CN3CC[C@H]2C[C@@H]3COC(=O)Nc2ccc(C(C)(C)C)cc2)n(C)n1	-6.5	i	-13.1%	25.1µM*	-3.9%	22.4µM*
O=S(=O)(NC[C@H]1C[C@@H]2CCN1C[C@@H]2CN1CCc2ccccc2C1)c1ccc(Cl)cc1	-8.5	i	-11.6%	22.4µM*	-2.6%	22.4µM*
CCCCc1cn(C[C@H]2C[C@@H]3CCN2C[C@@H]3C(=O)Nc2nccs2)nn1	8.4	i	-6.1%[87.6 µM]	-2.2%[172 µM]	-14.6%[87.6 µM]	-23.4%[174 µM]
O=S(=O)(NC[C@H]1C[C@@H]2CCN1C[C@@H]2CN1CCc2ccccc21)c1ccc(Cl)cc1	-8.7	i	-29.2%	20µM*	-12.1%	28.2µM*
CC[C@H]1CN2CC[C@H]1C[C@@H]2COC(=O)Nc1ccc(C(C)(C)C)cc1	-12.9	?	-23.1%[87.6 µM]	39.8µM*	-13.5%[87.6 µM]	39.8µM*
Cc1nc(-c2ccco2)cc([C@H]2CN3CC[C@H]2C[C@@H]3CNCC2CCCCC2)n1	6.2	i	-11.0%[87.6 µM]	112µM*	26.4%[87.6 µM]	89.1µM*
COc1cc2c(cc1OCc1ccccc1)N(C(=O)c1ccncc1)CC21CCN(C)CC1	-0.1	i	-0.3%	?	-21.6%	-25.9%
CC[C@H]1CN2CC[C@H]1C[C@@H]2CNC(=O)NC(C)C	5.0	i	10.8%[87.6 µM]	-3.4%[230 µM]	-24.8%[87.6 µM]	-16.8%[230 µM]
Cc1ccc(S(=O)(=O)NC[C@H]2C[C@@H]3CCN2C[C@@H]3CN2CCc3ccccc32)cc1	0.7	i	?	28.2µM*	?	44.7µM*
CCCCOC(=O)N1C[C@H](C(=O)OCC)[C@H]2c3ccccc3N(CCOC)C(=O)[C@]21C	8.0	.	-1.5%[23.9 µM]	?	-7.4%[25.6 µM]	-29.0%[46.1 µM]
Cc1ccc(S(=O)(=O)NC[C@H]2C[C@@H]3CCN2C[C@@H]3CN2CCN(c3ccccn3)CC2)cc1	-6.2	i	6.0%	-18.7%	-5.4%	-25.2%
COc1cc2c(cc1OCc1ccccc1)N(C(=O)c1cc3ccccc3n1C)CC21CCN(C)CC1	-14.3	i	?	25.1µM*	?	12.6µM*
COc1cc2c(cc1Oc1ccccc1)NC(=O)C21CCN(C(=O)C2CCN(C)CC2)CC1	-4.1	i	10.6%	-22.3%	-9.1%	?
COc1ccc(CC(=O)N2CCC3(CC2)c2nccn2-c2ccccc2CN3C)cc1	28.8	i	1.8%	-7.0%	-23.5%	?
Cc1nc(-c2ccc(F)cc2)cc([C@H]2CN3CC[C@H]2C[C@@H]3CNC(=O)Nc2cccc(C#N)c2)n1	10.6	i	3.8%	?	-14.7%	22.4µM*
CC[C@H]1CN2CC[C@H]1C[C@@H]2CNCc1cccs1	-0.4	i	9.0%[87.6 µM]	-19.9%[230 µM]	9.0%[87.6 µM]	-15.1%[174 µM]
COc1ccccc1CNC(=O)[C@H]1CN2CCC1C[C@@H]2Cn1cc(-c2cccc(N)c2)nn1 (some centres undefined)	16.2	i	-11.5%	4.0%	-5.3%	-11.5%
COc1ccc(NC(=O)N2[C@H]3CC[C@@H]2c2cncnc2C3)c(C)c1	-4.8	i	-6.4%	-9.7%	-24.1%	-4.9%
O=C1NC2(CCCN(Cc3ccccn3)C2)COc2ccccc21 (centres undefined)	20.0	i	?	?	?	-84.7%[138 µM]
O=C(CCc1nc2ccccc2s1)N1[C@H]2CC[C@@H]1c1cnc(-c3ccccc3)nc1C2	18.8	i	-5.2%	?	-15.7%	-20.6%
CN(CCc1ccccn1)C[C@H]1CN2CC[C@H]1C[C@@H]2CNC(=O)c1ccc2c(c1)OCO2	-6.1	i	0.9%	-21.3%	5.0%	-22.6%
O=C1NC2(CCCN(Cc3cccnc3)C2)COc2ccccc21 (centres undefined)	17.0	i	-5.1%[87.6 µM]	89.1µM*	?	35.5µM*
COc1cc2c(cc1OC1CCCC1)NC(=O)C21CCN(C(=O)c2cccc(C#N)c2)CC1	-3.9	i	-3.7%	?	-21.4%	22.4µM*
COc1ccc(S(=O)(=O)NC[C@H]2C[C@@H]3CCN2C[C@@H]3CN(C)Cc2ccccc2)cc1	-3.6	i	2.0%	-19.9%	71.4%	-1.5%
SMILES	IP6K1 inhibitor	Luciferase inh	HEK293 viab	HEK293 tox	SNCA expr inh	NIH3T3 tox
COc1ccc(S(=O)(=O)NC[C@H]2C[C@@H]3CCN2C[C@@H]3CN2CCCCC2)cc1	-9.7	i	?	112µM*	-3.6%[87.6 µM]	100µM*
COc1ncc(-c2cnc3[nH]cc(CC(=O)N4CCN(C)CC4)c3c2)cn1	11.5	i	-2.3%[87.6 µM]	i	11.6%[87.6 µM]	?
COc1cc2c(cc1OC1CCCC1)NC(=O)C21CCN(C(=O)c2cccc(O)c2)CC1	-17.4	i	-4.3%[87.6 µM]	79.4µM*	-29.2%[87.6 µM]	?
CC(=O)NCCNC(=O)[C@H]1CN2CCC1C[C@@H]2Cn1cc(CSc2ccccc2)nn1 (some centres undefined)	10.6	i	3.5%	-3.3%	?	-0.8%
N#Cc1ccc(CN2CCC3(CC2)C(=O)Nc2ccccc23)cc1	-15.0	.	-3.3%	?	-10.1%	?
CN1CCN(C(=O)Cc2c[nH]c3ncc(-c4cccc(Cl)c4)cc23)CC1	-21.3	i	-5.5%[87.6 µM]	89.1µM*	3.8%[87.6 µM]	50.1µM*
O=S(=O)(NC[C@H]1C[C@@H]2CCN1C[C@@H]2CN1CCN(c2ccccn2)CC1)c1cccs1	-1.2	i	-4.1%	-15.2%	-11.6%	-24.2%
COc1ccc([C@@H]2CN(C(=O)Nc3ccc(C)cc3)[C@@H]3C4CCN(CC4)[C@@H]32)cc1	8.9	i	10.5%	-23.7%	119.1%	?
COc1ccc(C(=O)N2CC3(CCN(C)CC3)c3cc(OC)c(OCc4ccccc4)cc32)cn1	-3.0	i	-4.6%	79.4µM*	?	?
Cc1nc(-c2ccccc2Br)cc([C@H]2CN3CC[C@H]2C[C@@H]3CNC(=O)Nc2cccc(C#N)c2)n1	-0.1	i	?	22.4µM*	-3.2%	28.2µM*
Cc1nc(-c2ccc(F)cc2)cc([C@H]2CN3CC[C@H]2C[C@@H]3CNC(=O)c2ccco2)n1	11.3	i	-5.1%[87.6 µM]	?	-18.8%[87.6 µM]	100µM*
CN1CCN(C(=O)Cc2c[nH]c3ncc(-c4cccc(F)c4)cc23)CC1	-11.9	i	8.2%[87.6 µM]	-17.9%[172 µM]	4.8%[87.6 µM]	?
